Experimental data from PubChem BioAssay (NCATS).
Results filed as inconclusive are left out. A call without a number means that no potency is given here. The source made the active and inactive calls.

Test: qHTS assay for cell viability of the p53RE-bla HCT-116 cell line (AID 743292); also: nearly all actives have a fitted effect of over 55% in size
Conditions: p53RE-bla HCT-116 viability, ATP luminescence, 16 h; series mostly up to 95 µM; activity change, negative = cytotoxicity: at the top concentration
How it was run: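 Compound-exposed HCT-116 (p53RE-bla) cells, 4,000 per well, were kept 16 h at 37 C following a 5 h preincubation. Cell number was estimated from total ATP by CellTiter-Glo luminescence read after 30 min at room temperature.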

Q: With `COc1ccc(C(c2ccc(OC)cc2)C(Cl)(Cl)Cl)cc1` as the molecule, how does the Potency read?
A: Its Potency is “inactive”.

Q: For `C=CC(=O)NCNC(=O)C=C`, which Potency is on record?
A: The Potency was “inactive”.

Q: Which “activity change, negative = cytotoxicity” value does the source give for `OCCCBr` here?
A: Its value is -1.43% (inactive).

Q: With `O=[N+]([O-])c1cc([N+](=O)[O-])c2ccccc2c1` as the molecule, how does the “activity change, negative = cytotoxicity” value read?
A: The value was 7.82% (inactive).

Q: With `Nc1ccc(Cl)cc1N` as the molecule, how does the Potency read?
A: The Potency was “inactive”.

Q: For `COC(C)(C)CCCC(C)C/C=C/C(C)=C/C(=O)OC(C)C` (stereo unspecified), which Potency is on record?
A: The Potency was “inactive”.

Q: Which “activity change, negative = cytotoxicity” value does the source give for `COc1nn(CSP(=S)(OC)OC)c(=O)s1` here?
A: The value was -11.5% (inactive).

Q: For `CC(C)(C)C(O)C(Oc1ccc(Cl)cc1)n1cncn1` (stereo unspecified), which “activity change, negative = cytotoxicity” value is on record?
A: The value was 2.16% (inactive).

Q: For `O=C(O)COc1nc(Cl)c(Cl)cc1Cl`, which “activity change, negative = cytotoxicity” value is on record?
A: Its value is -3.85% (inactive).

Q: With `CCCCCCCCCC(CC)c1ccc(S(=O)(=O)O)cc1` (stereo unspecified) as the molecule, how does the Potency read?
A: Its Potency is “inactive”.

Q: Which Potency does the source give for `Nc1ccc(Sc2ccc(N)cc2)cc1` here?
A: The Potency was “inactive”.

Q: For `O=C(O)CCCOc1ccc(Cl)cc1Cl`, which “activity change, negative = cytotoxicity” value is on record?
A: Its value is -8.64% (inactive).

Q: For `CC(C)Oc1cccc(NC(=O)c2ccccc2C(F)(F)F)c1`, which “activity change, negative = cytotoxicity” value is on record?
A: Its value is -2.7% (inactive).

Q: With `Nc1ccc(N=Nc2ccccc2)cc1` as the molecule, how does the “activity change, negative = cytotoxicity” value read?
A: The value was 8.2% (inactive).

Q: For `CCO/N=C(\CC)C1=C(O)CC(c2c(C)cc(C)cc2C)CC1=O` (stereo unspecified), which “activity change, negative = cytotoxicity” value is on record?
A: Its value is -12.4% (inactive).

Q: With `O=[N+]([O-])/N=C1\NCCN1Cc1ccc(Cl)nc1` as the molecule, how does the “activity change, negative = cytotoxicity” value read?
A: The value was -15.2% (inactive).

Q: With `O=[N+]([O-])c1c(Cl)c(Cl)cc(Cl)c1Cl` as the molecule, how does the “activity change, negative = cytotoxicity” value read?
A: The value was 3.25% (inactive).

Q: With `C=CCC1=C(C)C(OC(=O)C2C(C=C(C)C)C2(C)C)CC1=O` (stereo unspecified) as the molecule, how does the Potency read?
A: The Potency was “inactive”.

Q: For `CS(=O)(=O)c1ccc(C(=O)C2C(=O)CCCC2=O)c([N+](=O)[O-])c1`, which “activity change, negative = cytotoxicity” value is on record?
A: The value was 6.72% (inactive).

Q: With `Nc1ccc(Cl)cc1` as the molecule, how does the “activity change, negative = cytotoxicity” value read?
A: The value was -2.79% (inactive).

Q: With `Nc1ccc([N+](=O)[O-])cc1` as the molecule, how does the “activity change, negative = cytotoxicity” value read?
A: The value was -3.13% (inactive).

Q: Which “activity change, negative = cytotoxicity” value does the source give for `CO/C=C(/C(=O)OC)c1ccccc1Oc1cc(Oc2ccccc2C#N)ncn1` here?
A: The value was -23.4% (inactive).

Q: For `ClC1=C(Cl)[C@]2(Cl)[C@@H]3[C@@H]4C[C@@H]([C@H]5O[C@@H]45)[C@@H]3[C@@]1(Cl)C2(Cl)Cl`, which “activity change, negative = cytotoxicity” value is on record?
A: The value was -8.71% (inactive).

Q: Which Potency does the source give for `CCCCC(CC)COC(=O)c1ccccc1C(=O)OCC(CC)CCCC` (stereo unspecified) here?
A: The Potency was “inactive”.

Q: With `c1cc2ccc3cccc4ccc(c1)c2c34` as the molecule, how does the Potency read?
A: The Potency was “inactive”.

Q: With `CCOP(=O)(NC(C)C)Oc1ccc(SC)c(C)c1` (stereo unspecified) as the molecule, how does the Potency read?
A: The Potency was “inactive”.

Q: Which “activity change, negative = cytotoxicity” value does the source give for `O=C(Nc1ccccc1-c1ccc(Cl)cc1)c1cccnc1Cl` here?
A: The value was -11.3% (inactive).

Q: For `O=S(=O)(O)C(F)(F)C(F)(F)C(F)(F)C(F)(F)C(F)(F)C(F)(F)C(F)(F)C(F)(F)F`, which Potency is on record?
A: The Potency was “inactive”.

Q: For `O=S(=O)(c1ccc(Cl)cc1)c1ccc(Cl)cc1`, which Potency is on record?
A: The Potency was “inactive”.

Test: not given
Conditions: Ebola virus entry assay, ratio channel

Q: For `c1ccc2occc2c1`, which outcome is on record?
A: Its outcome is “inactive”.

Q: Which AC50 does the source give for `COc1ccc(C(c2ccc(OC)cc2)C(Cl)(Cl)Cl)cc1` here?
A: The AC50 was 22.4 µM (active).

Q: For `C=CC(=O)NCNC(=O)C=C`, which outcome is on record?
A: The outcome was “inactive”.

Q: With `OCCCBr` as the molecule, how does the outcome read?
A: The outcome was “inactive”.

Q: For `CC[N+](C)(CC)CCOC(=O)C(O)(c1ccccc1)C1CCCCC1` (stereo unspecified), which outcome is on record?
A: The outcome was “inactive”.

Q: For `NC(CO)C(=O)NNCc1ccc(O)c(O)c1O` (stereo unspecified), which outcome is on record?
A: Its outcome is “inactive”.

Q: Which outcome does the source give for `O=[N+]([O-])c1cc([N+](=O)[O-])c2ccccc2c1` here?
A: The outcome was “inactive”.

Q: For `Nc1ccc(Cl)cc1N`, which outcome is on record?
A: Its outcome is “inactive”.

Q: With `COC(C)(C)CCCC(C)C/C=C/C(C)=C/C(=O)OC(C)C` (stereo unspecified) as the molecule, how does the outcome read?
A: The outcome was “inactive”.

Q: With `COc1nn(CSP(=S)(OC)OC)c(=O)s1` as the molecule, how does the outcome read?
A: Its outcome is “inactive”.

Q: With `CC(C)(C)C(O)C(Oc1ccc(Cl)cc1)n1cncn1` (stereo unspecified) as the molecule, how does the outcome read?
A: The outcome was “inactive”.

Q: With `O=C1NS(=O)(=O)c2ccccc21` as the molecule, how does the outcome read?
A: The outcome was “inactive”.

Q: Which outcome does the source give for `O=C(O)COc1nc(Cl)c(Cl)cc1Cl` here?
A: Its outcome is “inactive”.

Q: Which AC50 does the source give for `CCCCCCCCCC(CC)c1ccc(S(=O)(=O)O)cc1` (stereo unspecified) here?
A: The AC50 was 31.6 µM (active).

Q: With `Nc1ccc(Sc2ccc(N)cc2)cc1` as the molecule, how does the outcome read?
A: Its outcome is “inactive”.

Q: Which outcome does the source give for `O=C(O)CCCOc1ccc(Cl)cc1Cl` here?
A: Its outcome is “inactive”.

Q: With `CC(C)Oc1cccc(NC(=O)c2ccccc2C(F)(F)F)c1` as the molecule, how does the outcome read?
A: The outcome was “inactive”.

Q: Which outcome does the source give for `Nc1ccc(N=Nc2ccccc2)cc1` here?
A: Its outcome is “inactive”.

Q: Which outcome does the source give for `CCO/N=C(\CC)C1=C(O)CC(c2c(C)cc(C)cc2C)CC1=O` (stereo unspecified) here?
A: The outcome was “inactive”.

Q: With `O=[N+]([O-])/N=C1\NCCN1Cc1ccc(Cl)nc1` as the molecule, how does the outcome read?
A: The outcome was “inactive”.

Q: With `O=[N+]([O-])c1c(Cl)c(Cl)cc(Cl)c1Cl` as the molecule, how does the outcome read?
A: Its outcome is “inactive”.

Q: For `C=CCC1=C(C)C(OC(=O)C2C(C=C(C)C)C2(C)C)CC1=O` (stereo unspecified), which outcome is on record?
A: The outcome was “inactive”.

Q: For `CS(=O)(=O)c1ccc(C(=O)C2C(=O)CCCC2=O)c([N+](=O)[O-])c1`, which outcome is on record?
A: Its outcome is “inactive”.

Q: For `S=c1[nH]c2ccccc2s1`, which outcome is on record?
A: Its outcome is “inactive”.

Q: For `Nc1ccc(Cl)cc1`, which outcome is on record?
A: Its outcome is “inactive”.

Q: For `CC(C)OC(=O)c1cc(C(=O)OC(C)C)cc([N+](=O)[O-])c1`, which outcome is on record?
A: The outcome was “inactive”.

Q: For `Nc1ccc([N+](=O)[O-])cc1`, which outcome is on record?
A: Its outcome is “inactive”.

Q: With `CO/C=C(/C(=O)OC)c1ccccc1Oc1cc(Oc2ccccc2C#N)ncn1` as the molecule, how does the outcome read?
A: Its outcome is “inactive”.

Q: For `CCCCCCCCCCCCCC(=O)OC(C)C`, which outcome is on record?
A: Its outcome is “inactive”.

Q: For `ClC1=C(Cl)[C@]2(Cl)[C@@H]3[C@@H]4C[C@@H]([C@H]5O[C@@H]45)[C@@H]3[C@@]1(Cl)C2(Cl)Cl`, which AC50 is on record?
A: Its AC50 is 5.62 µM (active).

Q: For `O=S(c1cc(Cl)cc(Cl)c1O)c1cc(Cl)cc(Cl)c1O`, which outcome is on record?
A: Its outcome is “inactive”.

Q: For `CCCCC(CC)COC(=O)c1ccccc1C(=O)OCC(CC)CCCC` (stereo unspecified), which outcome is on record?
A: The outcome was “inactive”.
